This note sets out measurements from ChEMBL document CHEMBL4513141, “CO-ADD screening of NIH (USA) - Clinical Collection” (2021).

The structures appear in SMILES notation. Results with a measured potency or affinity are listed apart.

One assay concerns Klebsiella pneumoniae. As to conditions: Concentration 20 uM; ASSAY_TEST Inhibition of Bacterial Growth; detection method Absorption (OD600); MEDIA CAMHB; plate type 384well; NBS; CORNING #3640; time 18 hr.
For another assay, the system named is Candida albicans. The note with it: 20 µM.
The subject of the next assay is Cryptococcus neoformans. The note with it: Concentration 20 uM; ASSAY_TEST Inhibition of Fungal Growth; detection method Resazurin; Absorption (OD600-OD570); plate type 384well; NBS; CORNING #3640. Background: The colour change of resazurin is a common sign of viable cells or microbes.

As a reminder, the Inhibition is the drop in the measured response relative to a control, in per cent. Take `CC(=O)Nc1ccc(CC(=O)O)cc1` [ACTARIT]: the Inhibition is 4.76% in the assay on Klebsiella pneumoniae, -0.65% with Candida albicans and 4.09% in the assay with Cryptococcus neoformans.

As for `CN(C)CCCN1c2ccccc2CCc2ccc(Cl)cc21.Cl` [CLOMIPRAMINE HYDROCHLORIDE], the Inhibition in the assay on Klebsiella pneumoniae was 18.4%; with Candida albicans, 2.36%; in the assay on Cryptococcus neoformans, -9.01%.

For the molecule `NS(=O)(=O)c1cc(C(=O)O)c(NCc2ccco2)cc1Cl` [FUROSEMIDE], the figures for the Inhibition in the assay on Klebsiella pneumoniae, with Candida albicans and with Cryptococcus neoformans were 9.57%, 3.34% and -7.53%, respectively.

As to `COc1cc2nc(N3CCN(C(=O)C4COc5ccccc5O4)CC3)nc(N)c2cc1OC` (stereo not given) [DOXAZOSIN], the figures for the Inhibition in the assay on Klebsiella pneumoniae, in the assay on Candida albicans and with Cryptococcus neoformans were 13.22%, 3.14% and 2.35%, respectively.

As to `CC1=C(/C=C/C(C)=C/C=C/C(C)=C/C(=O)O)C(C)(C)CCC1` [TRETINOIN], the Inhibition with Klebsiella pneumoniae is 14.57%; in the assay on Candida albicans it was 2.93%; in the assay with Cryptococcus neoformans, -0.54%.

Turning to `Cc1nccn1CC1CCc2c(c3ccccc3n2C)C1=O` (stereo not given) [ONDANSETRON], the values for the Inhibition in the assay on Klebsiella pneumoniae, in the assay on Candida albicans and in the assay with Cryptococcus neoformans were 11.11%, 4.72% and -0.32%, respectively.

Regarding `CCCc1nc(C(C)(C)O)c(C(=O)OCc2oc(=O)oc2C)n1Cc1ccc(-c2ccccc2-c2nnn[nH]2)cc1` [OLMESARTAN MEDOXOMIL], the Inhibition in the assay on Klebsiella pneumoniae is 5.33%; in the assay on Candida albicans, 4.08%; with Cryptococcus neoformans, -0.73%.

In the case of `CCN1CCCC1CNC(=O)c1cc(S(=O)(=O)CC)c(N)cc1OC` (stereo not given) [AMISULPRIDE], the Inhibition was 4.49% in the assay with Klebsiella pneumoniae, 1.45% in the assay with Candida albicans and -4% in the assay with Cryptococcus neoformans.

As for `CCCCC(=O)O[C@H]1CC[C@H]2[C@@H]3CCc4cc(O)ccc4[C@H]3CC[C@]12C` [ESTRADIOL VALERATE], the Inhibition stood at 8.52% in the assay on Klebsiella pneumoniae, 0.66% with Candida albicans and 2.38% with Cryptococcus neoformans.

For `CN(CCOc1ccc(CC2SC(=O)NC2=O)cc1)c1ccccn1.O=C(O)/C=C\C(=O)O` (stereo not given) [ROSIGLITAZONE MALEATE], the results for the Inhibition in the assay on Klebsiella pneumoniae, with Candida albicans and in the assay with Cryptococcus neoformans were 9.63%, 0.75% and -9.6%, respectively.
